According to the supplement of paper PMC11732987, “Enantioselective OTUD7B fragment discovery through chemoproteomics screening and high-throughput optimisation” (Communications Chemistry, 2025):

How the values were obtained:
Assay in all cases: log2 ratio of Biotin-Ahx-Ub-VS probe labelling (fragment/DMSO); higher = less target engagement (more negative = stronger competition), active = hit call of the paper (q ≤ 0.05, log2 ratio ≤ -1)
Conditions in all cases: compound concentration: 200 uM; treatment time: 3 h
USP42 = target: T1, USP42 (UniProt Q9H9J4)
T1 sequence (whole entry): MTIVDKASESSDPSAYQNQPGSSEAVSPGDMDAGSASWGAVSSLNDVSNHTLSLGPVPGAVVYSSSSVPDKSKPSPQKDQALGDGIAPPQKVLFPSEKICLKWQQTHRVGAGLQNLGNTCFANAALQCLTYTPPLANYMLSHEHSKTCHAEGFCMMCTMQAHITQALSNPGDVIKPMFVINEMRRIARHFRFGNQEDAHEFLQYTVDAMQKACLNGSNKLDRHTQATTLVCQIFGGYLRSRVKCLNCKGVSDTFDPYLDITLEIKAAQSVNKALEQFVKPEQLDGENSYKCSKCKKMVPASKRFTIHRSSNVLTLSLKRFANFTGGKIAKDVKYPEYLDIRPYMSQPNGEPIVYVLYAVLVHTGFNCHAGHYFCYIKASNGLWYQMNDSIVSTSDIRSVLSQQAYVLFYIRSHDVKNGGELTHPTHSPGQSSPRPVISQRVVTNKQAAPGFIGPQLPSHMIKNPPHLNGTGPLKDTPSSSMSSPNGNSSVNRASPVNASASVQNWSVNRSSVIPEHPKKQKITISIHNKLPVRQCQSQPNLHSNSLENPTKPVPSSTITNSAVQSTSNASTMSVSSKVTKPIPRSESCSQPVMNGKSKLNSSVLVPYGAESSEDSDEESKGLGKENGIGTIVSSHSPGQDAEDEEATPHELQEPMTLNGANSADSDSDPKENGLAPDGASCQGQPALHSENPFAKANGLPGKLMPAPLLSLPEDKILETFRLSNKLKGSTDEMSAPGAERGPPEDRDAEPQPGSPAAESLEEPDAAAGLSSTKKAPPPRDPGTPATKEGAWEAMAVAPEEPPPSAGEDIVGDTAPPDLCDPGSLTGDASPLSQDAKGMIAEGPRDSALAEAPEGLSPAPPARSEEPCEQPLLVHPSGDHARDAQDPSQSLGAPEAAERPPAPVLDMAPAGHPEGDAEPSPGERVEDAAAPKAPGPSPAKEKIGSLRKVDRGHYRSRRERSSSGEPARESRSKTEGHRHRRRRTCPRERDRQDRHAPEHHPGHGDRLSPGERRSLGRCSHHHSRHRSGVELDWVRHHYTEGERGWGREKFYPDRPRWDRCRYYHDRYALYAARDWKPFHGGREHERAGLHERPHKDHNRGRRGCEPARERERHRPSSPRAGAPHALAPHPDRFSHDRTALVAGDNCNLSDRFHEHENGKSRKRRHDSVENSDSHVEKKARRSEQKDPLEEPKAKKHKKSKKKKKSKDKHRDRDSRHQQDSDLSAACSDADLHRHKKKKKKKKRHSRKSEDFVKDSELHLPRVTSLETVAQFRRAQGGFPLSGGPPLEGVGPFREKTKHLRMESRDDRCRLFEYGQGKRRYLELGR
Method in brief: (§1)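 Fragment (200 µM) or vehicle was incubated for 3 h with triplicate HEK293T lysate samples of 495 µg, which were then treated with Biotin-Ahx-Ub-VS at 0.5 µM final for 1 h. Labelled DUBs were enriched on NeutrAvidin, digested with LysC and trypsin, and analysed by diaPASEF LC-MS/MS. Values are average log2 fragment/vehicle ratios from an unpaired t-test on global-median-normalised Spectronaut label-free quantities, using proteins with ≥2 unique peptides.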

USP46 = USP46 (UniProt P62068)
Sequence of USP46 (P62068 whole entry): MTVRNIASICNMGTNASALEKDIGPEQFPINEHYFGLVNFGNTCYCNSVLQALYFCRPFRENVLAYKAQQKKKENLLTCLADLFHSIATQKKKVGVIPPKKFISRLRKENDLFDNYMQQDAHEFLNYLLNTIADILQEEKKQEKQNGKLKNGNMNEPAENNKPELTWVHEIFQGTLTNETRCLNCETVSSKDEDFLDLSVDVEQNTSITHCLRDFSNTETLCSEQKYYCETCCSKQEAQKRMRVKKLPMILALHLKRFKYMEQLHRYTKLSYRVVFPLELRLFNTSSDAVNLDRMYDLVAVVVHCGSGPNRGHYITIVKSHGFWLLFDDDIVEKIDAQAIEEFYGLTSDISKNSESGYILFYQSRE
Method in brief: as §1

USP47 = target: T2, USP47 (UniProt Q96K76)
T2 sequence (whole entry): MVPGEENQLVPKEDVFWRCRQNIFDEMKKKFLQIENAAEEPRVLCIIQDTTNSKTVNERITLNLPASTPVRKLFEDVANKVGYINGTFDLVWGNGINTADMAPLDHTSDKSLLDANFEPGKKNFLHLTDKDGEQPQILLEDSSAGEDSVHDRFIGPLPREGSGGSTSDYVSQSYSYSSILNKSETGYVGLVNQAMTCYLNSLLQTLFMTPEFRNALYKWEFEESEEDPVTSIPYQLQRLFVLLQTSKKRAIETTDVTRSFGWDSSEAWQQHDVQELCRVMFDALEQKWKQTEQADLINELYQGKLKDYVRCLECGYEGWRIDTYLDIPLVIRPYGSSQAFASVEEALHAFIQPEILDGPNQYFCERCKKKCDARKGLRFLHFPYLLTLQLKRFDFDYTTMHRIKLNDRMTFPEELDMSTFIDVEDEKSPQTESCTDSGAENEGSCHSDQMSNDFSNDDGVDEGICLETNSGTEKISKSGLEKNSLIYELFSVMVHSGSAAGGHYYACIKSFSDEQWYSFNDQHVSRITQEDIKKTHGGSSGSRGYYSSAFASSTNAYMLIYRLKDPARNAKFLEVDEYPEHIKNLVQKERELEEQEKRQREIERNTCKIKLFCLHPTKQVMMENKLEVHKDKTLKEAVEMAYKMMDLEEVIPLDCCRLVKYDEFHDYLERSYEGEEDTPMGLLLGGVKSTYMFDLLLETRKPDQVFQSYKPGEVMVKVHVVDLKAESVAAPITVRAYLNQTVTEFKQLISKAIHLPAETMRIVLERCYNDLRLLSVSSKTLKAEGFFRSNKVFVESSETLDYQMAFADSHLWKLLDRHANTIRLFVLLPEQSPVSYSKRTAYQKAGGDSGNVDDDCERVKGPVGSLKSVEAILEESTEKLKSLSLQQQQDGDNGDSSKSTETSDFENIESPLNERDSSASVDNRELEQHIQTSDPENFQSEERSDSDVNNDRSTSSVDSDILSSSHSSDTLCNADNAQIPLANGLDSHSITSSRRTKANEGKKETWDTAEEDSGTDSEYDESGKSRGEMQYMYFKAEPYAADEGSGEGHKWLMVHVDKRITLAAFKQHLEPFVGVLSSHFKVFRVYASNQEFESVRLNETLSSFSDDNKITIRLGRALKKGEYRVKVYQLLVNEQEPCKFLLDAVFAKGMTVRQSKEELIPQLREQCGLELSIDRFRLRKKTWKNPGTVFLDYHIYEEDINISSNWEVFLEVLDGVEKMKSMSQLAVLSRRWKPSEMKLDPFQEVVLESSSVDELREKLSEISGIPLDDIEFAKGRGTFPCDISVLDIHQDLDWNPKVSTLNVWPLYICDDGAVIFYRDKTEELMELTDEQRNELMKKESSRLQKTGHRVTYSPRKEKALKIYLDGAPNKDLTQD
Method in brief: as §1

USP48 = target: T3, USP48 (UniProt Q86UV5)
T3 sequence (whole entry): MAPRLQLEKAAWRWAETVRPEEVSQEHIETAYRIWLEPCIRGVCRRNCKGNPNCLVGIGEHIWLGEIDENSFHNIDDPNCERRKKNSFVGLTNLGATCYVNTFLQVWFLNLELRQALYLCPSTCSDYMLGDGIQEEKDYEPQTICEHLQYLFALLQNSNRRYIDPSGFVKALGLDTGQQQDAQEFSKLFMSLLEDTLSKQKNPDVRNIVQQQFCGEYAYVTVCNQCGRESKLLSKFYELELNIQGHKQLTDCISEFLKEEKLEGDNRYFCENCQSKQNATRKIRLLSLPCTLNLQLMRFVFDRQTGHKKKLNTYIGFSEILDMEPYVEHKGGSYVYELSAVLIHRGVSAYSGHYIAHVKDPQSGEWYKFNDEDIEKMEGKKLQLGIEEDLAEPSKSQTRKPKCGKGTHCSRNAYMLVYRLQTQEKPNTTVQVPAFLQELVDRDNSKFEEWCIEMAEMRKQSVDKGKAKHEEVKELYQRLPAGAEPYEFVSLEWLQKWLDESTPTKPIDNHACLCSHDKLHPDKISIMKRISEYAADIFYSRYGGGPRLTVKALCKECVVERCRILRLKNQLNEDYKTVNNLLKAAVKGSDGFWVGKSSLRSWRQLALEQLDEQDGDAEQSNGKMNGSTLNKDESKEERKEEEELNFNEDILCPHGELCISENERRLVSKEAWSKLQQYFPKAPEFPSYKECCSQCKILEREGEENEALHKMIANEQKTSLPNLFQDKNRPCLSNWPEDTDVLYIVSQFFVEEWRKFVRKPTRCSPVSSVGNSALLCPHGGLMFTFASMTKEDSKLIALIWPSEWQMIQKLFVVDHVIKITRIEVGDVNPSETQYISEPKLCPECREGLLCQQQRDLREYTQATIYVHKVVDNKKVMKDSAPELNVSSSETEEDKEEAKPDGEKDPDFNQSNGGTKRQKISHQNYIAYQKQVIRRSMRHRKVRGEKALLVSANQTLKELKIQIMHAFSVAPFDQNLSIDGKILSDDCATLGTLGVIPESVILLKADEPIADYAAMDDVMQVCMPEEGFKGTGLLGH
Method in brief: as §1

USP5 = target: T4, USP5 (UniProt P45974)
T4 sequence (whole entry): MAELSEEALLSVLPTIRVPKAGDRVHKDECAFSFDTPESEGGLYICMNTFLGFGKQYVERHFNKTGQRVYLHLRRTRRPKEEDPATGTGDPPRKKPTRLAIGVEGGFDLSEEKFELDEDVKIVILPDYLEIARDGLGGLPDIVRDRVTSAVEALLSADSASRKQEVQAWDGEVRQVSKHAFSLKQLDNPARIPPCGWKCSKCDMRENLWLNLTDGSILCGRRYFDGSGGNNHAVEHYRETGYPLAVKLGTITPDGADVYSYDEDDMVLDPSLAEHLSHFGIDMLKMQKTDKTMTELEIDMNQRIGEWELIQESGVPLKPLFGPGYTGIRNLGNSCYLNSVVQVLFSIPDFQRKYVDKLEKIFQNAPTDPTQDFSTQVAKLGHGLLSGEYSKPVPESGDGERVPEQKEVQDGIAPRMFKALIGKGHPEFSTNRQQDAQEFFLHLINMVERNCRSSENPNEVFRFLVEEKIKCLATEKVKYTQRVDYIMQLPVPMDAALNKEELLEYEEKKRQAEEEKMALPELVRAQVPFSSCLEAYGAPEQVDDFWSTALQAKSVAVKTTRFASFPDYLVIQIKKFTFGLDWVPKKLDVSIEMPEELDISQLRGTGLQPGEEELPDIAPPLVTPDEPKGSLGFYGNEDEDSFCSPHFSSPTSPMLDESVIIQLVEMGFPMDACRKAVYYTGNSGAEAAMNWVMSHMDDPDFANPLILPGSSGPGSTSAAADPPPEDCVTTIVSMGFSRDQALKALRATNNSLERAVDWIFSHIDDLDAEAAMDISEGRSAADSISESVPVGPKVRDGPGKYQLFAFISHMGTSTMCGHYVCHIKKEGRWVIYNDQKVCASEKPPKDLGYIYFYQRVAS
Method in brief: as §1

USP54 = USP54 (UniProt Q70EL1)
Sequence of USP54 (Q70EL1 whole entry): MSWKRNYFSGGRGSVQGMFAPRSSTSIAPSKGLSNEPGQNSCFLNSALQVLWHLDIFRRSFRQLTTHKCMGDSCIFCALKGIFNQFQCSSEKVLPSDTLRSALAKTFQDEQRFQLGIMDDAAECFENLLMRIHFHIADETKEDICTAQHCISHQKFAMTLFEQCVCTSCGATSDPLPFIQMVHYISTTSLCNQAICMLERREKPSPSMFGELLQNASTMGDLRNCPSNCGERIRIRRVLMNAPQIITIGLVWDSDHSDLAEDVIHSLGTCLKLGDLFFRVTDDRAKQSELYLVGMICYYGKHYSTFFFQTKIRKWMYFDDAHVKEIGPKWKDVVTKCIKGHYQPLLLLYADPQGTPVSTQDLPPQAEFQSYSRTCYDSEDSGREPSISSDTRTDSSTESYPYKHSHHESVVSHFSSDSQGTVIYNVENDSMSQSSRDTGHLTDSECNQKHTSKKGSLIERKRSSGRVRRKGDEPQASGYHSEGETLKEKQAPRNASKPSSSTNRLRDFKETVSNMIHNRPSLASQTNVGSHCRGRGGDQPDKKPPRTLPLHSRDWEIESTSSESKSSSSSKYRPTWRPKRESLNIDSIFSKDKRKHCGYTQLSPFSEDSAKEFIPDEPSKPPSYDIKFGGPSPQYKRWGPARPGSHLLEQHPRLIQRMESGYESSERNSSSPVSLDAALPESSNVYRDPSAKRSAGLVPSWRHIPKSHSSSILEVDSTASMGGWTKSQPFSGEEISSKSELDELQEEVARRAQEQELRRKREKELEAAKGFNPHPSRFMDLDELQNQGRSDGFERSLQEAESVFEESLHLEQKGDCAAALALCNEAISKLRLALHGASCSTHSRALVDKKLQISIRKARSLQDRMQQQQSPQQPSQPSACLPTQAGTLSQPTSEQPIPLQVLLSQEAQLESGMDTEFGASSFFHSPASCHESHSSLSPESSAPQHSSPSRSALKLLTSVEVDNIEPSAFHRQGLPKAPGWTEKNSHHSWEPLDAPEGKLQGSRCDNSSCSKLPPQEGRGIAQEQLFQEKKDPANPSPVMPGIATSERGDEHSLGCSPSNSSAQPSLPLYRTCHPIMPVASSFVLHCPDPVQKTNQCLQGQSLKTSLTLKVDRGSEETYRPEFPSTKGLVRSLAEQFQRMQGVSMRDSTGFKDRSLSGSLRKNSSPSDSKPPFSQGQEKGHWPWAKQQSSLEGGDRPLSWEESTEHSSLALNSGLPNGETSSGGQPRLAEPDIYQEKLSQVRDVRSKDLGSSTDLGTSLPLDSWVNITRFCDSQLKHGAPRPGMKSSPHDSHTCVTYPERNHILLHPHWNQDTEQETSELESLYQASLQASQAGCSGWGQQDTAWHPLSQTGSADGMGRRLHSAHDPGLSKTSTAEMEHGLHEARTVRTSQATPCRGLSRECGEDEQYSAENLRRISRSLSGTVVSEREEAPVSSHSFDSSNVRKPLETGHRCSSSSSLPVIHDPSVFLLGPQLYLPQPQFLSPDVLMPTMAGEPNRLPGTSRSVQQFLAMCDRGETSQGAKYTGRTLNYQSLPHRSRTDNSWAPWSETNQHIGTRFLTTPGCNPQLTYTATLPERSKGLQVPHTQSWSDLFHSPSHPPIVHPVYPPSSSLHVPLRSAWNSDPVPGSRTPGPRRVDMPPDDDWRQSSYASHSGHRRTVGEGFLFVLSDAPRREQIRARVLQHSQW
Method in brief: as §1

USP7 = USP7 (UniProt Q93009)
Method in brief: as §1

USP8 = target: T5, USP8 (UniProt P40818)
T5 sequence (whole entry): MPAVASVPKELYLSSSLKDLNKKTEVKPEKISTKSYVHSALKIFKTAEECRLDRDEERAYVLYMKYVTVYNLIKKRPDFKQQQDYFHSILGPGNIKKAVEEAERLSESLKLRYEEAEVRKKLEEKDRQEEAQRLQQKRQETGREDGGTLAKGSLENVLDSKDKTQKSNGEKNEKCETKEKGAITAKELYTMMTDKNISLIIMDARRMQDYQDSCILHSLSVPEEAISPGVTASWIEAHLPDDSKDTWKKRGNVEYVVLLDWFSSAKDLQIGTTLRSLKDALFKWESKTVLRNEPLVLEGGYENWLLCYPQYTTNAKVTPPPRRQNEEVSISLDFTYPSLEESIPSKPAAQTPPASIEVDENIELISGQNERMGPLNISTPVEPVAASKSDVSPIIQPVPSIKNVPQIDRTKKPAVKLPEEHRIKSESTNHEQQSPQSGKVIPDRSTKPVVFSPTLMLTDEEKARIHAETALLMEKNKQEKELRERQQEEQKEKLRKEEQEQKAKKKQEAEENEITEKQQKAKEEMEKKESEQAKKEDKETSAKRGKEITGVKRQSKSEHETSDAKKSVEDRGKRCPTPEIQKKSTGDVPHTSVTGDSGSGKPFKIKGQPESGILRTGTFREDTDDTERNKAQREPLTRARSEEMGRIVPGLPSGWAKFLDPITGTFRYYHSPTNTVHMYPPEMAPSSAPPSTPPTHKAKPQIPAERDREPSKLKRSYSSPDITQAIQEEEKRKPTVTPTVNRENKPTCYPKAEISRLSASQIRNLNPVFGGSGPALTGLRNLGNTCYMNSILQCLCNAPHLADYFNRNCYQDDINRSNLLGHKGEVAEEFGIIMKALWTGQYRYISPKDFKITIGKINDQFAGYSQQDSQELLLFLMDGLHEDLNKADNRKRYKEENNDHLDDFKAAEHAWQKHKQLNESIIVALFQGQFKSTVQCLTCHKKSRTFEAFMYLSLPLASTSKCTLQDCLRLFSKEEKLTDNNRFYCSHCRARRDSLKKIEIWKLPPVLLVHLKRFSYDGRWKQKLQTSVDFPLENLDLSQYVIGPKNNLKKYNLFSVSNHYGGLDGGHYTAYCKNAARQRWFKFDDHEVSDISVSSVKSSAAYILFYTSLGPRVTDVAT
Method in brief: as §1

USP9X = USP9X (UniProt Q93008)
Sequence of USP9X (Q93008 whole entry): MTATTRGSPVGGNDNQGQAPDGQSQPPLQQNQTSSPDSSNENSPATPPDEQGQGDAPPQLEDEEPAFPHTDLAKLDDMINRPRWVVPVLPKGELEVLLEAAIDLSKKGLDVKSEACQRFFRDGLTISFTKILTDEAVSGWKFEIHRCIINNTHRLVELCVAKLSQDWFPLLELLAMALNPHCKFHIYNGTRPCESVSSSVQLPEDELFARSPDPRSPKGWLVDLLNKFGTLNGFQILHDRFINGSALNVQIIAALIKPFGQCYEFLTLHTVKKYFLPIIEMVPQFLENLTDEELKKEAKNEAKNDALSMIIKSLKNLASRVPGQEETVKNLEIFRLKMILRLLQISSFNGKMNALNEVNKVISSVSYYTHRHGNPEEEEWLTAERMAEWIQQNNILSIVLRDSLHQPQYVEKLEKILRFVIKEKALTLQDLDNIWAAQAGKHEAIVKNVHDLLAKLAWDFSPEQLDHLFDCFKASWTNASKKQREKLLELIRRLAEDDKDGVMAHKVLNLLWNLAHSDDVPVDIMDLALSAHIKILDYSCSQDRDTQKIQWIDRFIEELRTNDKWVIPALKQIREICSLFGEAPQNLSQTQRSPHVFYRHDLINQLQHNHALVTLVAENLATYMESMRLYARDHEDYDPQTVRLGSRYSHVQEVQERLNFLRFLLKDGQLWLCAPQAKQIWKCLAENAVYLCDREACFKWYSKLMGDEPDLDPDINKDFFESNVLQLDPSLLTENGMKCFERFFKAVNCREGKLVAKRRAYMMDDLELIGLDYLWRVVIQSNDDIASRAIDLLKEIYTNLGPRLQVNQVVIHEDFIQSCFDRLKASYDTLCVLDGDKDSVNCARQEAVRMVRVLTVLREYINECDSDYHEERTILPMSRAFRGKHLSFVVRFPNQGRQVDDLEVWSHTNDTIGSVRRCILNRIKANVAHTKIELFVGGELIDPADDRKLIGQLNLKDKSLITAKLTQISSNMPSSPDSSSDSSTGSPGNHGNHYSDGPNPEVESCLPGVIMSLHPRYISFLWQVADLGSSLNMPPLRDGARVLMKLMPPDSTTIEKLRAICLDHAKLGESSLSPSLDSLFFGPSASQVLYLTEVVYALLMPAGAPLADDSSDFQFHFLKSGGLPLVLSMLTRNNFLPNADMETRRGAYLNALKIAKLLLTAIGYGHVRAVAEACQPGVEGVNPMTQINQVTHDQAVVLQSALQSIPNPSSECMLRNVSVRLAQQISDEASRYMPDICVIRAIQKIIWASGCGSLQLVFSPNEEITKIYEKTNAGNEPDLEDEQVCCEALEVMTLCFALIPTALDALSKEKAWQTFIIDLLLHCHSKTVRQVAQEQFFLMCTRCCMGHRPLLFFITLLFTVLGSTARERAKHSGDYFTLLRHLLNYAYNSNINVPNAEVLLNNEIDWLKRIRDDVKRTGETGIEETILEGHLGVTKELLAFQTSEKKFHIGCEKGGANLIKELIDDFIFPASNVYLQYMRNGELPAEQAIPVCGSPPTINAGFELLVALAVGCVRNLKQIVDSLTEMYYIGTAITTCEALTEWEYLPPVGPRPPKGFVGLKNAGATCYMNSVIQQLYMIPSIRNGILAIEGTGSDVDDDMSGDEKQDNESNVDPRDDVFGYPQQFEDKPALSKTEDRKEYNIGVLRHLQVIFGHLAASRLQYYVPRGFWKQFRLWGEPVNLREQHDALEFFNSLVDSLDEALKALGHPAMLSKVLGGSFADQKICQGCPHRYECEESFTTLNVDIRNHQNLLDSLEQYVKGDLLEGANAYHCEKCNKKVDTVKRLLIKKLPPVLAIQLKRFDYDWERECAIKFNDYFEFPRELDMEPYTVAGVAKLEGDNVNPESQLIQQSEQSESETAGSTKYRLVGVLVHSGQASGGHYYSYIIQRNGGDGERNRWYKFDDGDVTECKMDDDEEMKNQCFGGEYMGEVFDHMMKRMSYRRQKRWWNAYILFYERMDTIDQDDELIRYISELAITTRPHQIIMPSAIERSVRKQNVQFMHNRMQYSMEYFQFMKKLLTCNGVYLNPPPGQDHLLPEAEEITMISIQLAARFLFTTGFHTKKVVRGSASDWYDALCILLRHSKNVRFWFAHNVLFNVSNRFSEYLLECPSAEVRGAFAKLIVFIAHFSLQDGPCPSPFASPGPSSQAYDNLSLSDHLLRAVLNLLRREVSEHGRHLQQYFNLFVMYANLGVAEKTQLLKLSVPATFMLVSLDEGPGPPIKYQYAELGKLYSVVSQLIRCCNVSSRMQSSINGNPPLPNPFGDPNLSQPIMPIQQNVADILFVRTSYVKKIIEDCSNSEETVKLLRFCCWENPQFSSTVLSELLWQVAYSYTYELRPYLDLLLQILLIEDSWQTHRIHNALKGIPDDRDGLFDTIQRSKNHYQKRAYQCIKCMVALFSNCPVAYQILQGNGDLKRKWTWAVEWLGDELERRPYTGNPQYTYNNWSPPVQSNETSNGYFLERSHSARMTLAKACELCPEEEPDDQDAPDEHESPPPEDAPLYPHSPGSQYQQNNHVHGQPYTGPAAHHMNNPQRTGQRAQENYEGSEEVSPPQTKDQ
Method in brief: as §1

UniProt O00487 = target: UniProt O00487
Sequence of UniProt O00487 (O00487 whole entry): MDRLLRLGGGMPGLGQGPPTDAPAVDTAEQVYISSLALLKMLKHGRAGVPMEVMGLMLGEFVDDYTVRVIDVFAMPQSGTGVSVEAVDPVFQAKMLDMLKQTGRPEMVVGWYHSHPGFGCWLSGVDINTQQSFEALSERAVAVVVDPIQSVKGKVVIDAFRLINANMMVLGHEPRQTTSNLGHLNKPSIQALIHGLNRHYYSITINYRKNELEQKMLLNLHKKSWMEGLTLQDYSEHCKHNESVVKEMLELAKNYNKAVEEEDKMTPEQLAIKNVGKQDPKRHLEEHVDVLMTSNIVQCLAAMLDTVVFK
Method in brief: as §1

Measured: log2 ratio of Biotin-Ahx-Ub-VS probe labelling

Cc1cccc(N(CCC#N)C(=O)CCl)c1C
inactive: USP42 0.0225 | USP46 0.0197 | USP47 -0.354 | USP48 -0.0383 | USP5 0.289 | USP54 0.431 | USP7 -0.47 | USP8 0.0891 | USP9X 0.0273 | UniProt O00487 0.0621
